Measured values: the supplement of paper PMC10646978
± gives the standard deviation.

How the values were obtained:
Settings in all cases: modulator concentration 10 µM
[1] = system: RAW-Dual (murine macrophage reporter line); assay: NF-kB reporter (SEAP) activity fold change vs agonist alone; higher = enhanced NF-kB activity
In short: (§1)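 Overnight stimulation with a PRR agonist followed pre-incubation for 1 hour at 37 °C with compound at 10 μM final. This was done in RAW-Dual murine macrophage reporter cells seeded at 50 000 per well in 384-well plates. NF-κB (SEAP, QUANTI-Blue absorbance at 620 nm) and IRF (Lucia luciferase, QUANTI-Luc luminescence) were read from the supernatant. Each reporter's fold change relative to the mean agonist-only control on the same plate was averaged over replicate plates.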

[2] = system: RAW-Dual (murine macrophage reporter line); assay: IRF reporter (Lucia luciferase) activity fold change vs agonist alone; higher = enhanced IRF activity
In short: as §1

[3] = system: RAW-Dual (murine macrophage reporter line); assay: viability score (confluency relative to resting cells, overnight) (fraction); higher = more viable, active = viable (0.7 or more)
In short: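 RAW-Dual macrophages in 384-well plates were incubated overnight with compound, final concentration 10 μM. Confluency images from IncuCyte were processed in IncuCyte software into two masks covering all imaged wells. The viability score is each well's confluency relative to resting cells, and a compound met the cutoff when both masks exceeded 70% of resting cells.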

[4] = agonist: CpG ODN 1826 0.5 ug/mL

SMILES	NF-kB reporter [1, 4]	NF-kB reporter ([1]; agonist: LPS 0.1 ug/mL)	NF-kB reporter ([1]; agonist: MPLA […])	IRF reporter ([2]; agonist: 3'3'-cGAMP 10 ug/mL)	IRF reporter ([2]; agonist: LPS 0.1 ug/mL)	IRF reporter ([2]; agonist: MPLA […])	viability score [3]
CC1(C)OC(=O)NC1=O [Prestw-829]	1 ± 0.076	1.07 ± 0.065	0.958 ± 0.024	0.93 ± 0.051	0.958 ± 0.13	1.01 ± 0.12	0.998 (active)
O=C(c1ccc(S(=O)(=O)N2CCCC2)cc1)N1CC(Nc2ccncn2)C1	0.978 ± 0.1	0.986 ± 0.086	0.921 ± 0.057	0.969 ± 0.071	1.23 ± 0.13	1.06 ± 0.095	1 (active)
COC(=O)c1cc(NC(=O)c2cc(OC)c(OC)cc2[N+](=O)[O-])cc(C(=O)OC)c1	0.99 ± 0.1	1.03 ± 0.057	0.913 ± 0.074	0.999 ± 0.063	1.59 ± 0.19	1.22 ± 0.091	1.01 (active)
Clc1ccc(CN2CCN(CCn3ccnc3-c3ccccc3)CC2)cc1	0.584 ± 0.055	1.29 ± 0.12	1.37 ± 0.2	0.841 ± 0.042	1.27 ± 0.086	1.13 ± 0.22	0.993 (active)
COc1ccc(C)cc1NC(=O)CN(c1cccc(Br)c1)S(=O)(=O)c1ccccc1	0.904 ± 0.077	0.97 ± 0.053	0.915 ± 0.062	0.94 ± 0.023	1.11 ± 0.092	0.809 ± 0.18	1.02 (active)
CC(C)CC(C(=O)Nc1cccc(O)c1)N1C(=O)c2ccccc2C1=O (configuration not stated)	0.947 ± 0.076	1.04 ± 0.099	1.16 ± 0.083	1.04 ± 0.04	1.64 ± 0.15	1.63 ± 0.14	0.913 (active)
CCOC(=O)N[C@@H]1CC[C@@H]2[C@@H](C1)C[C@H]1C(=O)O[C@H](C)[C@H]1[C@H]2/C=C/c1ccc(-c2cccc(F)c2)cn1	0.376 ± 0.022	0.451 ± 0.1	0.323 ± 0.019	0.653 ± 0.082	0.783 ± 0.15	0.737 ± 0.16	0.299 (inactive)
Cc1ccc2[nH]c3nc(C)cc(C)c3c(=O)c2c1	0.967 ± 0.16	1.08 ± 0.091	0.993 ± 0.12	1.01 ± 0.052	1.25 ± 0.25	1.31 ± 0.21	0.704 (active)
CC(=O)SCC(Cc1ccccc1)C(=O)NCC(=O)OCc1ccccc1 (configuration not stated)	1.01 ± 0.075	0.997 ± 0.07	0.99 ± 0.045	0.967 ± 0.08	0.76 ± 0.027	0.785 ± 0.087	1 (active)
COc1ccc(-n2nc(C(N)=O)c3c2C(=O)N(c2ccc(N4CCCCC4=O)cc2)CC3)cc1	0.793 ± 0.076	0.859 ± 0.052	1.12 ± 0.12	0.994 ± 0.046	1.19 ± 0.073	1.33 ± 0.11	1.01 (active)
C=CCNc1oc(Cc2cccc3ccccc23)nc1C#N	0.818 ± 0.039	1.04 ± 0.091	1.13 ± 0.062	0.731 ± 0.036	1.16 ± 0.25	1.28 ± 0.4	0.952 (active)
COC(=O)C1=C(C)N(C)C(C)=C(C(=O)OC)C1c1ccc(-c2ccccc2)cc1	0.873 ± 0.069	0.943 ± 0.057	0.939 ± 0.06	0.989 ± 0.03	1.06 ± 0.16	0.905 ± 0.19	1 (active)
COc1ccc(C(=O)C=Cc2cc(OC)c(OC)cc2OC)c(OC)c1	0.958 ± 0.24	0.902 ± 0.13	0.839 ± 0.067	0.506 ± 0.013	1.15 ± 0.16	1.06 ± 0.17	1 (active)
Cl.O[C@@H](CNC[C@H](O)[C@H]1CCc2cc(F)ccc2O1)[C@@H]1CCc2cc(F)ccc2O1	0.947 ± 0.09	0.759 ± 0.049	0.982 ± 0.028	0.68 ± 0.087	0.642 ± 0.021	1.13 ± 0.21	0.13 (inactive)
CC(=O)N=C1NC(=O)C(=Cc2ccc(C)o2)S1	0.92 ± 0.088	0.847 ± 0.067	0.965 ± 0.026	0.817 ± 0.065	0.895 ± 0.082	0.823 ± 0.083	0.995 (active)
Cc1ccc(-c2cc(C(F)(F)F)nn2-c2ccc(S(N)(=O)=O)cc2)cc1	0.337 ± 0.026	0.481 ± 0.03	0.59 ± 0.078	1.1 ± 0.091	0.848 ± 0.052	0.984 ± 0.087	0.183 (inactive)
O=C1c2ccccc2-c2nc3ccccc3n21	0.969 ± 0.17	1.24 ± 0.11	1.14 ± 0.12	0.983 ± 0.033	1.05 ± 0.21	1.28 ± 0.16	0.856 (active)
CCC1OC(=O)C(C)C(OC2CC(C)(OC)C(O)C(C)O2)C(C)C(OC2OC(C)CC(N(C)C)C2O)C(C)(O)CC(C)CN(C)C(C)C(O)C1(C)O (configuration not stated)	0.593 ± 0.046	1.1 ± 0.07	1.19 ± 0.029	0.727 ± 0.058	0.948 ± 0.11	0.952 ± 0.088	0.998 (active)
CCN(CC)C(=O)N1CCN(C)CC1 [Prestw-284]	1.02 ± 0.063	1.03 ± 0.064	0.96 ± 0.062	0.974 ± 0.034	1.41 ± 0.24	1.28 ± 0.14	0.99 (active)
N=C(N)NCCN1CCCCCCC1.O=S(=O)(O)O	1.25 ± 0.3	1.11 ± 0.088	1.24 ± 0.26	0.929 ± 0.032	1.27 ± 0.14	1.24 ± 0.12	0.993 (active)
COC(=O)C1=CN(CC2CCCO2)C=C(C(=O)OC)C1c1ccc(Cl)cc1 (configuration not stated)	0.999 ± 0.19	0.992 ± 0.11	1.44 ± 0.54	0.94 ± 0.025	1.04 ± 0.13	1.07 ± 0.11	1 (active)
CC(NC(=O)COc1ccc(C=NNC(=O)c2ccccc2O)cc1)c1ccccc1 (configuration not stated)	1.05 ± 0.13	1.03 ± 0.065	1.02 ± 0.061	0.985 ± 0.028	1.63 ± 0.23	1.2 ± 0.1	1.01 (active)
CC1ON(c2ccc(Cl)c(Cl)c2)C(=O)NC1=O (configuration not stated)	1.02 ± 0.13	0.886 ± 0.065	1.06 ± 0.11	1.03 ± 0.032	1.27 ± 0.2	1.49 ± 0.24	0.998 (active)
O=C(CCCn1c(=O)[nH]c2ccc(Br)cc2c1=O)NCC1CCCO1 (configuration not stated)	0.965 ± 0.081	1.05 ± 0.099	0.931 ± 0.043	0.957 ± 0.057	1.04 ± 0.063	0.94 ± 0.25	1.02 (active)
O=c1[nH]cc(F)c(=O)[nH]1	1.48 ± 0.29	0.887 ± 0.21	1 ± 0.059	1.1 ± 0.059	1.33 ± 0.18	1.01 ± 0.17	0.735 (active)
CC1(C)CC(NC(=O)c2cccnc2-c2nc3ccccc3s2)CC(C)(C)N1	0.747 ± 0.078	0.964 ± 0.083	0.948 ± 0.19	0.892 ± 0.048	1.06 ± 0.067	1.12 ± 0.09	0.998 (active)
